Compound activity from PubChem.
Sampled rows, rich in hits. Any-hit rate of the full collection: about 4%.
tim23-1 inh: growth inhibitors of tim23-1 mutant yeast. 330,000 tested, 1.3% active. inhibition, % at 20 µM. S. cerevisiae tim23-1 growth, BacTiter-Glo luminescence, 24 h;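 active = growth inhibition of the mutant yeast at or above 50%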;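 also: temperature-sensitive mutant grown at 25 °C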
NALP1 inh: blocks the NALP1 inflammasome reconstituted in yeast | 280,000 tested, 0.61% active | AID 2071 | inhibition, % at 10 µM | S. cerevisiae NALP1/ASC/caspase-1 growth, X-gal OD620, 72 h; in the data active = inhibition mostly above about 24%, no sharp cut-off; inactive = mostly below about 32%
tim10-1 inh: tim10-1 yeast growth inhibition; 330,000 tested, 2.2% active; inhibition, % at 20 µM; S. cerevisiae tim10-1 ts strain growth, BacTiter-Glo, 24 h; AID 463190;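 active = inhibition of at least 40%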;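 also: mutant grown at 25 °C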
TIM10 inh: growth inhibitors of TIM10 yeast strain. S. cerevisiae TIM10 strain growth, BacTiter-Glo luminescence, 24 h. inhibition, % at 10 µM. 330,000 tested, 1.4% active;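 active = inhibition of 40% or more at the single tested concentration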;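 also: wild-type TIM10 isogenic control strain grown at permissive 25 °C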
NLRP3 yeast inh: NALP3 inhibition in yeast | Yeast reconstituted NLRP3/ASC/caspase-1, beta-gal luminescence, 24 h | inhibition, % at 10 µM | 330,000 tested, 0.39% active | AID 2825;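 active = inhibition of 50% or more; inactive = inhibition below 50%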
tim10 confirm: confirmation of TIM10 yeast growth inhibitors; shares compounds with TIM10 inh; S. cerevisiae tim10 strain growth, BacTiter-Glo luminescence, 24 h; inhibition, % at 10 µM; 4,600 tested, 63% active; AID 463215;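 active = inhibition of yeast growth at or above a set limit in either of two replicates at 10 µM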; also: this counterscreen used the strain with wild-type TIM10
A number is an active result; n = inactive; x = no result shown.

SMILES | tim23-1 inh | NALP1 inh | tim10-1 inh | TIM10 inh | NLRP3 yeast inh | tim10 confirm
Cc1ccc(NC(NC(=O)c2cccs2)C(Cl)(Cl)Cl)cc1 (centres undefined) | n | n | n | 50 | n | 38
Cc1c(NC(=S)N/N=C\c2ccccc2O)c(=O)n(-c2ccccc2)n1C | n | n | n | n | n | x
C(=N\N(Cc1ccccc1)c1ccccc1)/c1ccco1 | n | n | n | n | n | x
COc1cccc(C(=O)N/N=C(/c2ccccc2)c2ccccn2)c1 | n | n | n | 40 | n | n
COc1cccc(-c2sc3ccccc3c2-c2ccc(OCCN(C)C)cc2)c1 | n | x | n | 50.0 | n | 52.2
O=C(N/N=C/c1ccncc1)c1cc2ccccc2o1 | n | n | n | 43 | n | 36
CCOC(=O)C1CCN(C(=O)COC(=O)c2oc3ccccc3c2C)CC1 | n | x | n | n | n | x
Cc1ccc(Nc2nnc(SCc3nc4ccccc4c(=O)[nH]3)s2)cc1 | n | n | n | n | n | x
COc1ccc(C(=O)NCCS(=O)(=O)NC2CCCC2)cc1 | n | x | n | 40.5 | n | n
CC(C)C(c1nnnn1Cc1ccco1)N1CCN(c2nc3ccccc3s2)CC1 (centres undefined) | n | n | n | 44.5 | n | n
Cc1cc(C)n(-c2nc3ccccc3nc2N2CCC(C)CC2)n1 | n | n | n | 42 | n | n
O=C(N/N=C/c1cccnc1)c1cc2ccccc2o1 | n | n | n | n | n | x
NC(=S)NNC(=O)Nc1cccc(Cl)c1 | n | n | n | n | n | x
O=C(Nc1ccc(NC(=O)c2cccs2)cn1)c1ccccc1 | n | n | n | 42 | n | 30
COc1cc(C2NC(=S)NC(C)=C2C(=O)Nc2cc(C)cc(C)c2)ccc1O (centres undefined) | n | n | n | n | n | x
COc1ccc(OC)c(S(=O)(=O)N2CCC(NC(=O)c3ccccc3)CC2)c1 | n | n | n | n | n | x
COc1ccc(CNC(=O)c2cc3c(s2)CN(Cc2ccccc2)C3)cc1 | n | n | n | n | n | x
Cc1cc(/C=C2\NC(=S)N(C)C2=O)ccc1N1CCCC1 | n | n | n | 42 | n | 40
O=C(c1ccccc1)c1cccc[n+]1[O-] | n | n | n | n | n | x
COc1ccc(C(=O)NC(Nc2ccccc2)C(Cl)(Cl)Cl)cc1 (centres undefined) | n | n | n | 50 | n | 32
Cc1nc(NC(=O)c2ccccc2)sc1-c1csc(N)n1 | n | n | n | 43.9 | n | n
Cc1ccc(C(=O)N/C(=C\c2cccs2)C(=O)NCCc2c[nH]c3ccccc23)cc1 | n | n | n | n | n | x
CSc1ccc(/C=N/NC(=O)CN2CCN(Cc3ccc(Cl)cc3)CC2)cc1 | n | n | n | 41 | n | n
COc1ccc(C2/C=C\CN(C(=O)Nc3ccccc3)CC(=O)N2Cc2ccc(F)cc2)cc1 (centres undefined) | n | n | n | n | n | x
COc1ccc(-c2nn(-c3ccccc3)cc2/C=N/NC(=S)NC(C)C)cc1OC | n | n | n | 48 | n | 49
SMILES | tim23-1 inh | NALP1 inh | tim10-1 inh | TIM10 inh | NLRP3 yeast inh | tim10 confirm
O=C(CCCOc1ccc(Cl)cc1Cl)N/N=C/c1ccccc1O | n | n | n | 41.3 | n | 39.6
Cc1ccc(-n2nnnc2SCC(=O)c2cc(C)n(-c3cc(C)on3)c2C)cc1 | n | n | n | 43 | n | n
C/C(=N\Nc1ccc(Cl)cc1)c1ccccn1 | n | n | n | 51.7 | n | 33.7
C=CCSc1nnc(NC(=O)CCN2C(=O)C3CC=CCC3C2=O)s1 (centres undefined) | n | x | n | n | n | x
COC(=O)C1=C(C)N(c2cccc(C)c2)C(=O)/C1=C\c1cccs1 | n | n | n | n | n | x
COc1ccc2[nH]c3c(=O)n(CCCC(=O)NC4CCCCC4C)c(=S)[nH]c3c2c1 (centres undefined) | n | n | n | n | n | x
CCOC(=O)NC(=S)Nc1ccc(C(C)(C)C)cc1Br | n | n | n | 49.5 | n | 38.6
Cc1ccc2nc(-c3sc4nc(C)ccc4c3N)[nH]c2c1 | n | n | n | 63 | n | 48
FC(F)(F)c1cc(C(F)(F)F)c2ccc(N3CCN(c4ccc(Cl)cc4)CC3)nc2n1 | n | n | n | n | n | x
CSc1nc2ccc(S(N)(=O)=O)cc2s1 | n | n | n | n | n | x
O=C1CCC([N+](=O)[O-])C(c2cc3c(cc2Cl)OCO3)N1 (centres undefined) | n | n | n | n | n | x
Fc1cccc(CCN2CCNC[C@@H]2CC2CCCCC2)c1 | n | x | n | n | n | x
O=C(Nc1ccc(N2CCOCC2)cc1)c1cc(-n2cnnc2)ccc1Cl | n | n | n | 96.5 | n | n
COc1ccc(-c2ccc(SCC(=O)c3cccs3)nn2)cc1 | n | n | n | 43 | n | n
Cn1cnnc1SCC(=O)NCCc1ccc(Cl)cc1Cl | n | n | n | n | n | x
Cc1ccc(Nc2nc(-c3sc(C)nc3C)cs2)cc1 | n | n | n | 46 | n | 49
N#Cc1ccc(CN2CCN(C(=O)CNC(=O)Cc3ccccc3)CC2)cc1 | n | x | n | n | n | x
Cc1ccc(OCCNC(=O)c2cccc(S(=O)(=O)NCc3ccccc3)c2)cc1 | n | x | n | 58.6 | n | n
N=c1sccn1CC(=O)Nc1cccc(Oc2ccccc2)c1 | n | n | n | n | n | x
CC(=O)Nc1ccc(NCC(=O)c2ccccc2)cc1 | n | n | n | n | n | x
COc1cc(C2SCC(=O)N2Cc2ccccc2)ccc1O (centres undefined) | n | n | n | n | n | x
CCn1c(NCc2cc(Cl)ccc2O)nc2ccccc21 | n | x | n | n | n | x
Cc1cc(C)cc(C(=O)NCC(=O)OCC(=O)c2cc(C)n(CC(F)(F)F)c2C)c1 | n | n | n | n | n | x
Cc1ccc(C(=O)c2ccccc2C(=O)OCC(=O)N2C(C)CCCC2C)cc1 (centres undefined) | n | x | n | n | n | x
CCOC(=O)c1ccc(NC(=O)c2c(N)n(Cc3ccccc3)c(=O)[nH]c2=O)cc1 | n | x | n | 97.6 | n | n
SMILES | tim23-1 inh | NALP1 inh | tim10-1 inh | TIM10 inh | NLRP3 yeast inh | tim10 confirm
Cc1cccc(NC(=S)N/N=C/c2ccc([N+](=O)[O-])s2)c1 | n | n | n | 58 | n | 34
CC(C)C(NS(=O)(=O)c1ccccc1)C(=O)N1CCCC1 (centres undefined) | n | n | n | n | n | x
CSc1ccc(S(=O)(=O)Nc2ccc3c4c(cccc24)CC3)cc1 | n | n | n | 42 | n | n
O=C(CCSc1ccccc1)N1CCCC1 | n | n | n | n | n | x
CCCC(=O)Nc1ccc(NC(=O)c2cccs2)cn1 | n | n | n | 40 | n | n
CCC(=O)Nc1ccc(C(=O)OCc2ccccc2Cl)cc1 | n | n | n | 58 | n | 48
CCCC(=O)NC(=S)Nc1ccc(NC(=O)c2cccs2)cc1 | n | n | n | 45 | n | n
C=C(C)COc1ccc(-c2[nH]ncc2-c2ccc(Br)cc2)c(O)c1 | n | n | n | 49 | n | n
CC1=NN(c2ccccc2)C(=O)/C1=C\C=C1\N(C)c2ccccc2C1(C)C | n | n | n | n | n | x
